This note sets out measurements from PubChem BioAssay (NCATS).

Inconclusive results are not listed. Values without a mark were called inactive. Activity calls are given as the source filed them. Calls follow the shape of the dose curve; as a rule, active = well fitted curve in the direction sought with a large enough effect; inconclusive = small, poorly fitted or top-dose-only effect, or another doubt; inactive = no such curve, though single readings can be large; an effect the other way counts as inactive or inconclusive.

The viability is a read-out of living cells in per cent, often relative to untreated cells.

A short description of experiment [1]: BET inhibitor-based combinations targeting novel dependencies in MECOM-rearranged (r) AML: SET-2 cell line (AID 2202231). Also: nearly all actives have a fitted effect of over 35% in size.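 As to viability: plate controls were DMSO treated cells for no effect and wells without cells for full effect.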 The following applies: SET-2 AML cells viability, CellTiter-Glo luminescence, 48 h; viability: active compounds read low, concentration not given here. Put shortly:
(§1)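 500 cells/well; 11-pt dose curve; 48 h, standard incubator; CellTiter-Glo luminescence after 15 min RT; DMSO/empty-well normalization; AUC plus Z-AUC (mean-centered within each line).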
On the technique in general: Cellular ATP, detected with luciferase, serves as a proxy for viable cell number.

The nature of experiment [2]: BET inhibitor-based combinations targeting novel dependencies in MECOM-rearranged (r) AML: OCI-AML3 cell line (AID 2202232). Also: nearly all actives have a fitted effect of over 35% in size.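 As to viability (% of control): series mostly up to about 46 µM; plate controls were DMSO vehicle wells for no effect and wells without cells for full effect.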 To be noted: Potency: OCI-AML3 viability. Put shortly: as §1
A short description of experiment [3]: BET inhibitor-based combinations targeting novel dependencies in MECOM-rearranged (r) AML: HNT-34 cell line (AID 2202234). Also: nearly all actives have a fitted effect of over 35% in size.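 As to viability (% of control): plate controls were vehicle wells for no effect and cell-free wells for full effect.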 Put shortly:
(§2)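 Cells were plated at 500 per well and exposed to each drug across an 11-point dose range for 48 hr at standard incubator conditions. Viability was read by CellTiter-Glo luminescence, and activity was expressed as AUC and per-cell-line Z-transformed AUC.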

Experiment [4] in a line: BET inhibitor-based combinations targeting novel dependencies in MECOM-rearranged (r) AML: UCSD-AML1 cell line (AID 2202235). Also: nearly all actives have a fitted effect of over 40% in size.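 As to viability (% of control): series mostly up to about 46 µM; plate controls were DMSO vehicle wells for no effect and blank wells for full effect.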 Put shortly: as §2
A short description of experiment [5]: BET inhibitor-based combinations targeting novel dependencies in MECOM-rearranged (r) AML: AML-191 cell line (AID 2202236; also: nearly all actives have a fitted effect of over 35% in size;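 as to viability (% of control): plate controls were vehicle wells for no effect and wells without cells for full effect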). In a few lines: as §1
Experiment [6] can be described thus: BET inhibitor-based combinations targeting novel dependencies in MECOM-rearranged (r) AML: AML-194 cell line (AID 2202237; also: nearly all actives have a fitted effect of over 40% in size;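 as to viability (% of control): plate controls were vehicle wells for no effect and wells without cells for full effect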). Put shortly:
as §1

Experiment [7] is described as follows: BET inhibitor-based combinations targeting novel dependencies in MECOM-rearranged (r) AML: MV-4-11 cell line (AID 2202233). Also: nearly all actives have a fitted effect of over 45% in size. Put shortly: as §2
Potency is read from the fitted curve at half-maximal effect.

Regarding `Nc1nc(=S)c2[nH]cnc2[nH]1`, the Potency is 0.742 µM (active) in experiment [1]; 0.417 µM (active) in experiment [2]; 3.32 µM (active) in experiment [3]; 2.95 µM (active) in experiment [4]; 0.833 µM (active) in experiment [5]; 3.72 µM (active) in experiment [6].

Take `NC(=S)N/N=C/c1ncccc1N`: the Potency in experiment [1] was 16.6 µM (active); in experiment [2] it was 5.25 µM (active); in experiment [3] it was 16.6 µM (active); in experiment [4] it was 5.9 µM (active); in experiment [5], 23.5 µM (active); in experiment [6], 20.9 µM (active).

Regarding `CCC(C)CNCC(=O)N1CCc2sccc2C1c1cccc(C)n1` (stereo unspecified), the viability in experiment [1] is 95.4%. The Potency result in experiment [2], in experiment [7], in experiment [5] and in experiment [6] was “inactive” in each case.

Regarding `COc1ccnc(CS(=O)c2nc3ccc(OC(F)F)cc3[nH]2)c1OC` (stereo unspecified), in experiment [1], the viability is 114%. For the same compound, the Potency in experiment [2] was 23.5 µM (active). Besides, the Potency entry in experiment [3], in experiment [4], in experiment [5] and in experiment [6] was “inactive” each time.

Take `Cn1cc(CNCC2CCN(c3ncc(C(=O)NO)cn3)CC2)c2ccccc21`: the Potency in experiment [1] was 0.148 µM (active); in experiment [2], 0.118 µM (active); in experiment [3] it was 0.118 µM (active); in experiment [4], 0.105 µM (active); in experiment [5] it was 0.148 µM (active).

`Cc1ccc(NC(=O)NCc2ccc3c(c2)CN(C2CCC(=O)NC2=O)C3=O)cc1Cl` (stereo unspecified): the Potency was 0.0295 µM (active) in experiment [1]; 0.003 µM (active) in experiment [2]; 0.0026 µM (active) in experiment [7]; 0.0023 µM (active) in experiment [5]; 0.0019 µM (active) in experiment [6].

Consider `O=C1CC(c2c[nH]c3ccc(F)cc23)C(=O)N1` (stereo unspecified), for which the viability in experiment [1] was 111%. Moreover, the Potency entry in experiment [2], in experiment [3], in experiment [4], in experiment [5] and in experiment [6] was “inactive” throughout.

`O=C(/C=C/c1ccc(/C=C/C(=O)Nc2ccc(C3=NCCN3)cc2)cc1)Nc1ccc(C2=NCCN2)cc1`: the viability in experiment [1] is 113%. Moreover, the viability (% of control) in experiment [2] was 117% [at 5.12 µM]; in experiment [3] it was 109% [at 5.12 µM]; in experiment [4], 115% [at 5.12 µM]; in experiment [5], 109% [at 5.12 µM]; in experiment [6], 108% [at 5.12 µM].

Consider `COc1ccc(CNC(=O)c2cc(-c3cncc(Cl)c3)cnc2-c2ccccn2)nc1OC`, for which, in experiment [1], the viability was 109%. In addition, the Potency result in experiment [2], in experiment [3], in experiment [4], in experiment [5] and in experiment [6] was “inactive” throughout.

On to `O=C(NO)c1ccc(C2=Nc3ccccc3Oc3ccccc32)cc1`, for which the Potency in experiment [1] was 2.95 µM (active); in experiment [2], 5.25 µM (active); in experiment [3], 3.72 µM (active); in experiment [4], 4.17 µM (active); in experiment [5], 3.32 µM (active); in experiment [6], 4.68 µM (active).

Turning to `NC(=O)/C(=C/n1cnc(-c2cc(C(F)(F)F)cc(C(F)(F)F)c2)n1)c1cncnc1`, the Potency was 0.59 µM (active) in experiment [1]; 0.742 µM (active) in experiment [2]; 0.742 µM (active) in experiment [3]; 0.118 µM (active) in experiment [4]; 0.263 µM (active) in experiment [5]; 0.166 µM (active) in experiment [6].

Turning to `CCCCCCCOc1ccc(CCC(N)(CO)CO)cc1C(F)(F)F`, the Potency was 18.6 µM (active) in experiment [1]; 16.6 µM (active) in experiment [2]; 14.8 µM (active) in experiment [7]; 18.6 µM (active) in experiment [5]; 14.8 µM (active) in experiment [6].

`O=C1CC[C@H](N2Cc3c(OCc4ccc(CN5CCOCC5)cc4)cccc3C2=O)C(=O)N1`: in experiment [1], the viability was 102%. Besides, the Potency entry in experiment [2], in experiment [3], in experiment [4], in experiment [5] and in experiment [6] was “inactive” throughout.

Take `CC(C)n1ncnc1-c1cn2c(n1)-c1ccc(O[C@@H](C)C(N)=O)cc1OCC2`: the viability in experiment [1] was 99%. Moreover, the Potency was 2.35 µM (active) in experiment [2], 18.6 µM (active) in experiment [3] and 5.25 µM (active) in experiment [4].

With `Nc1nc(Nc2ccc3c(c2)CC[C@@H](N2CCCC2)CC3)nn1-c1cc2c(nn1)-c1ccccc1CCC2`, the Potency in experiment [1] was 23.5 µM (active); in experiment [2] it was 18.6 µM (active); in experiment [3] it was 7.42 µM (active); in experiment [4], 18.6 µM (active); in experiment [5], 18.6 µM (active); in experiment [6] it was 20.9 µM (active).

On to `COc1cc([C@@H](CC(=O)O)c2ccc(C)c(CN3C[C@@H](C)Oc4ccccc4S3(=O)=O)c2)cc2nnn(C)c12`, for which the viability in experiment [1] was 67.3%. Besides, the Potency entry in experiment [2], in experiment [3], in experiment [4], in experiment [5] and in experiment [6] was “inactive” each time.

Turning to `CNC(=O)c1c(C)oc2cc(Oc3ncnc4cc(OC)c(OC)cc34)ccc12`, the viability in experiment [1] is 116%. For the same compound, the Potency entry in experiment [2], in experiment [3], in experiment [4], in experiment [5] and in experiment [6] was “inactive” in each case.
